In all, about 310,000 compounds went through this assay and about 2,600 (0.84%) were called active. This is one part of a sample in which actives are shown more often than they occur.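 How the source made its calls: active means B-score over 3 SD under the library average, and starting fluorescence ratio not unusually high; inactive means the rest.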
Molecular target: High affinity choline transporter 1 (Homo sapiens) (UniProt Q9GZV3)
Experiment: inhibits the human high affinity choline transporter (AID 488975);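 on B-score: choline stimulus applied at its EC90 after an EC20 pre-addition; B-score computed on integrated fluorescence ratio after choline addition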
Conditions: CHT-expressing cells, membrane potential dye, choline response, at 10 µM; active compounds read low

High affinity choline transporter 1 (Homo sapiens), sequence (Q9GZV3 whole entry, looked up): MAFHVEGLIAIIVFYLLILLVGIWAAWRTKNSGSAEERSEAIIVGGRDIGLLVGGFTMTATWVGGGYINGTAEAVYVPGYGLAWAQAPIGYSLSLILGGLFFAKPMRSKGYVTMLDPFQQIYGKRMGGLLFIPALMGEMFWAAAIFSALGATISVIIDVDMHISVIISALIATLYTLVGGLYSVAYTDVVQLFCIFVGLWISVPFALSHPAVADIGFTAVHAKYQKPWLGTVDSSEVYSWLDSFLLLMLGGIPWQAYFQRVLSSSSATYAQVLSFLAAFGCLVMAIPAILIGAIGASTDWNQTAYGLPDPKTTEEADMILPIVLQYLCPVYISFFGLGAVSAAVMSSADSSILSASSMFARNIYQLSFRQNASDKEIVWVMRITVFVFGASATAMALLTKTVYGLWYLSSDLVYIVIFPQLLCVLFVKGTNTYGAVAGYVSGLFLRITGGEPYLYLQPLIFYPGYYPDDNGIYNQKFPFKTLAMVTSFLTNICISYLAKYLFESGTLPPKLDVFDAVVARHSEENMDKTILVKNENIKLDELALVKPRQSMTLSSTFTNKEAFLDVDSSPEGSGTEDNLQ

| SMILES | B-score |
| --- | --- |
| O=S(=O)(Nc1ccccn1)c1cccc(S(=O)(=O)c2ccc(Cl)cc2)c1 | inactive |
| O=C(Nc1ccc(F)c(Cl)c1)C1CCN(S(=O)(=O)c2cccnc2)CC1 | -5.54 (active) |
| CCOc1ccc(/C=C2\SC(=S)N(NC(=O)c3ccncc3)C2=O)cc1OC | -5.15 (active) |
| CC(=O)NCC(O)c1ccc([N+](=O)[O-])cc1 (configuration not stated) | inactive |
| COc1ccc(S(=O)(=O)N2CCCC2CNC(=O)C(=O)NC2CC2)cc1 (configuration not stated) | inactive |
| OCC[C@H]1C[C@@H](O)[C@H](O)[C@@]2(OCCc3ccccc32)O1 | inactive |
| CCCc1cc(=O)[nH]c(SCC(=O)c2c(N)n(CC(C)C)c(=O)n(C)c2=O)n1 | inactive |
| CCOc1cc(N2CCOCC2)c(OCC)cc1NC(=O)COc1cccc(Cl)c1 | inactive |
| S=C(Nc1cccc(Cl)c1)Nc1ccc2c(c1)OCCO2 | inactive |
| CCC(C)NC(=O)Cn1nc(C(F)(F)F)c2c1CCC2 (configuration not stated) | inactive |
| CC(C)Cn1c(CN(Cc2ccccc2)Cc2ccccc2)nc2c1c(=O)n(C)c(=O)n2C | inactive |
| Cc1cccc(-c2nc3ccc(C(=O)NCCN4CCN(C)CC4)cc3nc2-c2cccc(C)c2)c1 | -5.67 (active) |
| Cc1ccc([C@@H]2CC=C(C(=O)O)[C@H](c3cccc(Cl)c3)N2S(=O)(=O)c2ccc(C)cc2)cc1 | inactive |
| CCCCCCCNC(=O)C1(CC2CC(c3cccc(Br)c3)=NO2)CCN(C(=O)c2cc(OCC)c(OCC)c(OCC)c2)CC1 (configuration not stated) | inactive |
| Cc1ccccc1NC(=O)COc1cccc2c1CCNC2=O | inactive |
| CC1CN(C(=O)c2cc(COc3c(F)cccc3F)on2)CCN1C (configuration not stated) | inactive |
| COc1ccc(S(=O)(=O)N2CCN(C(=O)NC3CCCCC3)CC2)cc1 | -6.98 (active) |
| O=[N+]([O-])c1ncc(Br)cc1Nc1ccccc1 | inactive |
| COc1ccccc1N(C)S(=O)(=O)c1ccc(Cl)c(C(=O)Nc2ccncc2)c1 | inactive |
| CCOC(=O)/C(C#N)=C/c1ccc(N2CCCCC2)cc1 | inactive |
| COCCNC(=O)c1ccc(Cn2c(SCC(=O)NCC3CCCO3)nc3ccc(Br)cc3c2=O)cc1 (configuration not stated) | inactive |
| CCOC(=O)C(C)N(c1ccccc1Cl)S(C)(=O)=O (configuration not stated) | inactive |
| CCC(=O)Nc1nnc(S(=O)(=O)N(CC(C)C)c2ccccc2)s1 | -5.75 (active) |
| COc1ccc(N2CCN(C(=O)COC(=O)c3cccc(S(=O)(=O)Nc4ccccc4OC)c3)CC2)cc1 | inactive |
| OCCCNc1nc(-c2ccccc2)c2cc(Cl)ccc2n1 | inactive |
| Cc1c2cnn(CC(=O)NCCCN3CC(C)CC(C)C3)c(=O)c2c(C)n1Cc1ccc(Cl)cc1 (configuration not stated) | inactive |
| COc1ccc(C2=NN(C(=O)CSc3nc(=O)n4ccc(C)cc4n3)C(c3ccc(C)cc3)C2)cc1 (configuration not stated) | inactive |

Source: PubChem BioAssay AID488975 (Johns Hopkins Ion Channel Center, 2010)
